Results reported in article PMC11006913.

Key:
Test in all cases: PBM; 200 nM protein, PBS
Conditions in all cases: dsDNA, one strand shown
HOXB9 [1] = target: HOXB9 (Homo sapiens, UniProt P17482 171-250, T197M)
HOXC9 [2] = target: HOXC9 (Homo sapiens, UniProt P31274 178-260, K195R)
HOXC10 [3] = target: HOXC10 (Homo sapiens, UniProt Q9NYD6 254-340)
HOXB9 [4] = target: HOXB9 (Homo sapiens, UniProt P17482 171-250)
HOXC9 [5] = target: HOXC9 (Homo sapiens, UniProt P31274 178-260)
HOXC9 [6] = target: HOXC9 (Homo sapiens, UniProt P31274 178-260, R193K)
Sequence of HOXC9 (Homo sapiens, UniProt P31274 178-260, R193K) (P31274 178-260 R193K): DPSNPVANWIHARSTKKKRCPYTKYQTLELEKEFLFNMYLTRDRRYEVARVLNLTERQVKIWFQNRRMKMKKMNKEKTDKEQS

HOXC10 [7] = target: HOXC10 (Homo sapiens, UniProt Q9NYD6 254-340, K271E)
Sequence of HOXC10 (Homo sapiens, UniProt Q9NYD6 254-340, K271E) (Q9NYD6 254-340 K271E): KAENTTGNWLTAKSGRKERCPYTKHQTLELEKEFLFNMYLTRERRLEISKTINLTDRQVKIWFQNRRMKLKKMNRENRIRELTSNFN

HOXB9 [8] = target: HOXB9 (Homo sapiens, UniProt P17482 171-250, R186Q)
Sequence of HOXB9 (Homo sapiens, UniProt P17482 171-250, R186Q) (P17482 171-250 R186Q): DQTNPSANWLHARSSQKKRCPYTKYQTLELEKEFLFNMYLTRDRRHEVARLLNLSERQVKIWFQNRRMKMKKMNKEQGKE

HOXC9 [9] = target: HOXC9 (Homo sapiens, UniProt P31274 178-260, R222W)
Sequence of HOXC9 (Homo sapiens, UniProt P31274 178-260, R222W) (P31274 178-260 R222W): as the sequence (P31274 178-260 R193K) above, with K16R, R45W counted along it

HOXD13 [10] = target: HOXD13 (Homo sapiens, UniProt P35453 263-343, T313R)
Sequence of HOXD13 (Homo sapiens, UniProt P35453 263-343, T313R) (P35453 263-343 T313R): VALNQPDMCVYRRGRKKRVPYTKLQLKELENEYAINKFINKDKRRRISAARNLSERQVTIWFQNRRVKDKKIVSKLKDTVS

HOXD13 [11] = target: HOXD13 (Homo sapiens, UniProt P35453 263-343)
Sequence of HOXD13 (Homo sapiens, UniProt P35453 263-343) (P35453 263-343): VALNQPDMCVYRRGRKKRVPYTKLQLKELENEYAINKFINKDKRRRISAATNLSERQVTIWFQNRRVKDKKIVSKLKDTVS

HOXD13 [12] = target: HOXD13 (Homo sapiens, UniProt P35453 263-343, T313A)
Sequence of HOXD13 (Homo sapiens, UniProt P35453 263-343, T313A) (P35453 263-343 T313A): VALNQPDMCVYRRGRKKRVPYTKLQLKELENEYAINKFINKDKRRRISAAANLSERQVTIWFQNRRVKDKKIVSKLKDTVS

ALX4 = ALX4 (Homo sapiens, UniProt Q9H161 200-286, Q225E)
Sequence of ALX4 (Q9H161 200-286 Q225E): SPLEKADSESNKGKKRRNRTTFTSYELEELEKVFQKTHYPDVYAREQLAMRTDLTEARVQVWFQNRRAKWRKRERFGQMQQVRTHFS

HOXA2 [13] = target: HOXA2 (Homo sapiens, UniProt O43364 129-215, R185T)
Sequence of HOXA2 (Homo sapiens, UniProt O43364 129-215, R185T) (O43364 129-215 R185T): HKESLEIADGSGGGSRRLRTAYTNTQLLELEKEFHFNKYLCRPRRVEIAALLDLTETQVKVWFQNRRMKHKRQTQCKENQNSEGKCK

HOXA2 [14] = target: HOXA2 (Homo sapiens, UniProt O43364 129-215, R185K)
Sequence of HOXA2 (Homo sapiens, UniProt O43364 129-215, R185K) (O43364 129-215 R185K): as the sequence (O43364 129-215 R185T) above, with T57K counted along it

HOXA2 [15] = target: HOXA2 (Homo sapiens, UniProt O43364 129-215, Y150S)
Sequence of HOXA2 (Homo sapiens, UniProt O43364 129-215, Y150S) (O43364 129-215 Y150S): as the sequence (O43364 129-215 R185T) above, with Y22S, T57R counted along it

HOXA2 [16] = target: HOXA2 (Homo sapiens, UniProt O43364 129-215)
Sequence of HOXA2 (Homo sapiens, UniProt O43364 129-215) (O43364 129-215): as the sequence (O43364 129-215 R185T) above, with T57R counted along it

Sequence of HOXC9 (Homo sapiens, UniProt P31274 178-260, K195R) (P31274 178-260 K195R): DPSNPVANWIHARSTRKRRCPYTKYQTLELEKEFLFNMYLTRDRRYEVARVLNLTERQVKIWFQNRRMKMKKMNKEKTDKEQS
Sequence of HOXB9 (Homo sapiens, UniProt P17482 171-250, T197M) (P17482 171-250 T197M): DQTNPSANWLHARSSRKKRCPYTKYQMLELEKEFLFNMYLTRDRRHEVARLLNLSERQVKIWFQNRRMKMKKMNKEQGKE
Sequence of HOXC10 (Homo sapiens, UniProt Q9NYD6 254-340) (Q9NYD6 254-340): as the sequence (Q9NYD6 254-340 K271E) above, with E18K counted along it
Sequence of HOXB9 (Homo sapiens, UniProt P17482 171-250) (P17482 171-250): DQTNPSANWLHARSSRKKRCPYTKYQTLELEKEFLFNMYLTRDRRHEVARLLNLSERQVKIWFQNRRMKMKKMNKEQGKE
Sequence of HOXC9 (Homo sapiens, UniProt P31274 178-260) (P31274 178-260): as the sequence (P31274 178-260 R193K) above, with K16R counted along it

Sequence | binding signal (HOXB9 [1]) | binding signal (HOXC9 [2]) | binding signal (HOXC10 [3]) | binding signal (HOXB9 [4]) | binding signal (HOXC9 [5]) | binding signal (HOXC9 [6]) | binding signal (HOXC10 [7]) | binding signal (HOXB9 [8]) | binding signal (HOXC9 [9]) | binding signal (HOXD13 [10]) | binding signal (HOXD13 [11]) | binding signal (HOXD13 [12]) | binding signal (ALX4) | binding signal (HOXA2 [13]) | binding signal (HOXA2 [14]) | binding signal (HOXA2 [15]) | binding signal (HOXA2 [16])
CCCTCACC | 8.63 upbm affinity estimate (log intensity, higher = more binding, comparable within an allelic series) | 9.5 upbm affinity estimate (log intensity, higher = more binding, comparable within an allelic series) | 9.97 upbm affinity estimate (log intensity, higher = more binding, comparable within an allelic series) | 8.28 upbm affinity estimate (log intensity, higher = more binding, comparable within an allelic series) | 9.44 upbm affinity estimate (log intensity, higher = more binding, comparable within an allelic series) | 9.56 upbm affinity estimate (log intensity, higher = more binding, comparable within an allelic series) | 9.96 upbm affinity estimate (log intensity, higher = more binding, comparable within an allelic series) | 8.43 upbm affinity estimate (log intensity, higher = more binding, comparable within an allelic series) | 9.7 upbm affinity estimate (log intensity, higher = more binding, comparable within an allelic series) | – | – | – | – | – | – | – | –
GTTTATTA | 9.87 upbm affinity estimate (log intensity, higher = more binding, comparable within an allelic series) | 12.6 upbm affinity estimate (log intensity, higher = more binding, comparable within an allelic series) | 12.4 upbm affinity estimate (log intensity, higher = more binding, comparable within an allelic series) | 11.7 upbm affinity estimate (log intensity, higher = more binding, comparable within an allelic series) | 12.6 upbm affinity estimate (log intensity, higher = more binding, comparable within an allelic series) | 12.6 upbm affinity estimate (log intensity, higher = more binding, comparable within an allelic series) | 11.6 upbm affinity estimate (log intensity, higher = more binding, comparable within an allelic series) | 11.5 upbm affinity estimate (log intensity, higher = more binding, comparable within an allelic series) | 11.2 upbm affinity estimate (log intensity, higher = more binding, comparable within an allelic series) | 11 upbm affinity estimate (log intensity, higher = more binding, comparable within an allelic series) | 12 upbm affinity estimate (log intensity, higher = more binding, comparable within an allelic series) | 11.8 upbm affinity estimate (log intensity, higher = more binding, comparable within an allelic series) | – | – | – | – | –
CATTAAAC | 9.93 upbm affinity estimate (log intensity, higher = more binding, comparable within an allelic series) | 12.5 upbm affinity estimate (log intensity, higher = more binding, comparable within an allelic series) | 12.2 upbm affinity estimate (log intensity, higher = more binding, comparable within an allelic series) | 11.8 upbm affinity estimate (log intensity, higher = more binding, comparable within an allelic series) | 12.6 upbm affinity estimate (log intensity, higher = more binding, comparable within an allelic series) | 12.6 upbm affinity estimate (log intensity, higher = more binding, comparable within an allelic series) | 11.9 upbm affinity estimate (log intensity, higher = more binding, comparable within an allelic series) | 11.6 upbm affinity estimate (log intensity, higher = more binding, comparable within an allelic series) | 10.9 upbm affinity estimate (log intensity, higher = more binding, comparable within an allelic series) | – | – | – | – | – | – | – | –
ATCATAAA | 9.69 upbm affinity estimate (log intensity, higher = more binding, comparable within an allelic series) | 12.7 upbm affinity estimate (log intensity, higher = more binding, comparable within an allelic series) | 12.5 upbm affinity estimate (log intensity, higher = more binding, comparable within an allelic series) | 11.9 upbm affinity estimate (log intensity, higher = more binding, comparable within an allelic series) | 12.8 upbm affinity estimate (log intensity, higher = more binding, comparable within an allelic series) | 12.7 upbm affinity estimate (log intensity, higher = more binding, comparable within an allelic series) | 11.8 upbm affinity estimate (log intensity, higher = more binding, comparable within an allelic series) | 11.7 upbm affinity estimate (log intensity, higher = more binding, comparable within an allelic series) | 10.9 upbm affinity estimate (log intensity, higher = more binding, comparable within an allelic series) | 10.8 upbm affinity estimate (log intensity, higher = more binding, comparable within an allelic series) | 11.8 upbm affinity estimate (log intensity, higher = more binding, comparable within an allelic series) | 11.8 upbm affinity estimate (log intensity, higher = more binding, comparable within an allelic series) | – | – | – | – | –
ATTTATTG | 9.87 upbm affinity estimate (log intensity, higher = more binding, comparable within an allelic series) | 12.5 upbm affinity estimate (log intensity, higher = more binding, comparable within an allelic series) | 12.4 upbm affinity estimate (log intensity, higher = more binding, comparable within an allelic series) | 11.9 upbm affinity estimate (log intensity, higher = more binding, comparable within an allelic series) | 12.7 upbm affinity estimate (log intensity, higher = more binding, comparable within an allelic series) | 12.6 upbm affinity estimate (log intensity, higher = more binding, comparable within an allelic series) | 11.7 upbm affinity estimate (log intensity, higher = more binding, comparable within an allelic series) | 11.6 upbm affinity estimate (log intensity, higher = more binding, comparable within an allelic series) | 11.2 upbm affinity estimate (log intensity, higher = more binding, comparable within an allelic series) | 10.9 upbm affinity estimate (log intensity, higher = more binding, comparable within an allelic series) | 12.2 upbm affinity estimate (log intensity, higher = more binding, comparable within an allelic series) | 12 upbm affinity estimate (log intensity, higher = more binding, comparable within an allelic series) | 11.2 upbm affinity estimate (log intensity, higher = more binding, comparable within an allelic series) | – | – | – | –
CATAAAAA | 9.93 upbm affinity estimate (log intensity, higher = more binding, comparable within an allelic series) | 12.8 upbm affinity estimate (log intensity, higher = more binding, comparable within an allelic series) | 12.6 upbm affinity estimate (log intensity, higher = more binding, comparable within an allelic series) | 12.4 upbm affinity estimate (log intensity, higher = more binding, comparable within an allelic series) | 13 upbm affinity estimate (log intensity, higher = more binding, comparable within an allelic series) | 13 upbm affinity estimate (log intensity, higher = more binding, comparable within an allelic series) | 12 upbm affinity estimate (log intensity, higher = more binding, comparable within an allelic series) | 12 upbm affinity estimate (log intensity, higher = more binding, comparable within an allelic series) | 11.4 upbm affinity estimate (log intensity, higher = more binding, comparable within an allelic series) | 10.7 upbm affinity estimate (log intensity, higher = more binding, comparable within an allelic series) | 11.8 upbm affinity estimate (log intensity, higher = more binding, comparable within an allelic series) | 11.6 upbm affinity estimate (log intensity, higher = more binding, comparable within an allelic series) | – | – | – | – | –
CGCCACCG | 8.56 upbm affinity estimate (log intensity, higher = more binding, comparable within an allelic series) | 9.67 upbm affinity estimate (log intensity, higher = more binding, comparable within an allelic series) | – | 8.3 upbm affinity estimate (log intensity, higher = more binding, comparable within an allelic series) | 9.81 upbm affinity estimate (log intensity, higher = more binding, comparable within an allelic series) | 9.64 upbm affinity estimate (log intensity, higher = more binding, comparable within an allelic series) | – | 8.46 upbm affinity estimate (log intensity, higher = more binding, comparable within an allelic series) | 9.73 upbm affinity estimate (log intensity, higher = more binding, comparable within an allelic series) | 9.57 upbm affinity estimate (log intensity, higher = more binding, comparable within an allelic series) | 9.56 upbm affinity estimate (log intensity, higher = more binding, comparable within an allelic series) | 9.65 upbm affinity estimate (log intensity, higher = more binding, comparable within an allelic series) | – | 7.25 upbm affinity estimate (log intensity, higher = more binding, comparable within an allelic series) | 10.5 upbm affinity estimate (log intensity, higher = more binding, comparable within an allelic series) | 10.7 upbm affinity estimate (log intensity, higher = more binding, comparable within an allelic series) | 7.41 upbm affinity estimate (log intensity, higher = more binding, comparable within an allelic series)
